The values below come from PubChem BioAssay AID602252 (Broad Institute, 2012).

The structures appear in SMILES notation. Among all 300,000 compounds or so, about 2,700 (0.9%) were called active. Many of the other results were omitted from the sample, so actives are more common in it than they were. A number with no mark means an inactive call.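 How the source made its calls: active means mean inhibition of at least 30% with at least half of replicates also reaching 30%; inconclusive means no clear call, values can overlap the other calls; inactive means the rest.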

This assay deals with Golgi-associated PDZ and coiled-coil motif-containing protein (Homo sapiens) (UniProt Q9HD26). The experiment in a line: blockade of CAL PDZ-reporter peptide interaction – biochemical, fluorescence polarization, untagged CAL PDZ, HTS, primary screen (AID 602252).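 Further: 0% = DMSO neutral control and 100% = excess unlabeled competitor peptide PRC23.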 Conditions: purified CAL PDZ, TMR-peptide fluorescence polarization, 1 h; at 24.9 µM; hits give high values.
For the molecule `COc1ccc(Nc2ncnc3ccc(Br)cc23)c(OC)c1`, the inhibition – broadly, the change of the read-out against control, counted positive when it falls – was -10.3%. With `COc1ccc(C(CNC(=O)c2cccnc2SC)N2CCOCC2)cc1` (centres undefined), the inhibition was -3.62%. In the case of `CN(C(=O)c1cccc(NC(=O)Cc2ccc([N+](=O)[O-])cc2)c1)C1CCC1`, the inhibition is -2.37%. `Cc1ccc(NC(=O)c2cccc(S(=O)(=O)N3CCCc4ccccc43)c2)nc1`: the inhibition is 44.8% (active).

As for `CCCC(O)(c1ccccc1)C(c1ccccc1)c1ccccn1` (centres undefined), the inhibition was -2.63%. `O=C(OCC(=O)N1CCN(c2ccccc2)CC1)c1ccc([N+](=O)[O-])s1`: the inhibition is 4.92%. As to `Cc1[nH]c2c(C(=O)N3CCCC(CCC(=O)NCc4ccccc4F)C3)cccc2c1C` (centres undefined), the inhibition is 46.8% (active). Turning to `O=C(CCC1CCCN(Cc2ccc(O)c(Cl)c2)C1)NCc1ccccc1F` (centres undefined), the inhibition is -4.54%.

Consider `CCCCC(=O)NC(c1ccc(OC)c(OC)c1)c1ccc2cccnc2c1O` (centres undefined), for which the inhibition is -1.93%. Consider `O=C(NCCCc1ccccc1)C1CCC(=O)N(CCc2ccc(Cl)cc2)C1` (centres undefined), for which the inhibition was -3.25%. As to `Cc1cc(OCCCC(=O)Nc2cc(S(=O)(=O)N3CCOCC3)ccc2N2CCOCC2)ccc1Cl`, the inhibition was -3.89%. In the case of `COc1ccccc1C(CNC(=O)c1ccc(C)c(S(=O)(=O)N2CCCCC2)c1)N(C)C` (centres undefined), the inhibition is -4.72%. In the case of `C=CCn1c(=O)c(C(=O)Nc2ncccc2O)c(O)c2ccccc21`, the inhibition was -2.5%. Turning to `Cc1ccc(S(=O)(=O)NCCC(c2ccccc2)c2ccccc2)cc1C(=O)O`, the inhibition is 3.3%. Under `CCC(Oc1ccccc1C)C(=O)Nc1ccc(S(=O)(=O)Nc2cc(C)on2)cc1` (centres undefined) stands 71.5% (active); under `CN(C(=O)C1CCOC1)c1nnc(-c2cccnc2)s1` (centres undefined), 5.89%.

`O=C(NCCc1c[nH]c2ccc(Cl)cc12)c1ccc([N+](=O)[O-])cc1`: the inhibition is -7.41%. Turning to `COc1ccccc1NC(=O)Nc1nnc(Cc2ccc(F)cc2)s1`, the inhibition was 54% (active).

For `COc1cccc(OCc2cc(C(=O)N3CCN(C(=O)c4ccco4)CC3)no2)c1`, the inhibition was 139% (active). Regarding `CCOc1ccc(S(=O)(=O)N2CCN(C(=O)c3oc4ccccc4c3C)CC2)cc1`, the inhibition was 2.11%. To `CSCCC(NS(=O)(=O)c1ccc(C)cc1)C(=O)N(C)CC(=O)Nc1ccccc1Br` (centres undefined) belongs 0.255%. For `NC(=O)C1(Nc2ccc([N+](=O)[O-])cc2)CCCC1`, the inhibition is -0.108%. To `Cc1[nH]n(-c2ccc([N+](=O)[O-])cc2)c(=O)c1C=NCCN1CCN(C(=O)c2ccccc2F)CC1` belongs 51.8% (active); to `CCOC(=O)c1ccc(NC(=S)Nc2cc(C)cc(C)n2)cc1`, -17%; to `COc1cc(OC)cc(-c2sc3ccc(OC)cc3c2-c2ccc3cc[nH]c3c2)c1`, -4.97%. `O=C1C=CN2CCCC2CC1` (centres undefined): the inhibition was -1.74%.

For the molecule `Cc1nc2c(c(C)nn2-c2ccccc2)c(C)c1C`, the inhibition was 45.7% (active). Consider `COc1cccc(NC(=O)C(=O)c2cn(CC(=O)N3CCOCC3)c3ccccc23)c1`, for which the inhibition is -2.58%. In the case of `CC(C)C[C@H]1CN([C@@H](CC(C)C)CN2CCC[C@@H]2CN2C(=O)C(=O)NC[C@@H]2Cc2ccccc2)C(=O)C(=O)N1CCc1ccccc1`, the inhibition is -2.72%. As to `COc1cccc(CC(=NO)c2cccc(OC)c2)c1`, the inhibition is -7.29%. For `O=C(Nc1ccc(S(=O)(=O)N2CCOCC2)cc1)C1CCN(S(=O)(=O)c2ccc(Cl)cc2)CC1`, the inhibition is -10.9%. As to `CC(=O)c1ccc(NC(=O)CSC(=S)N2CCCC2)cc1`, the inhibition was -3.19%.

On to `COc1ccc(C(=O)NCC(=O)N/N=C/c2ccc([N+](=O)[O-])s2)cc1OC`, for which the inhibition is 1.89%. `Fc1ccc(NC(=S)N2CCc3[nH]c4ccccc4c3C2)cc1`: the inhibition is 0.223%.

As to `CN1CCC(N(C)C(=O)c2ccc(Cl)c(S(=O)(=O)Nc3ccc(Cl)cc3)c2)CC1`, the inhibition is 4.93%.

Turning to `O=S(=O)(c1ccc(OCC(O)CN2CCN(c3ccccc3Cl)CC2)cc1)N1CCOCC1` (centres undefined), the inhibition was -2.34%. To `O=C(COC(=O)c1ccccn1)NNC(=O)c1ccc(Br)cc1` belongs -0.344%; to `Cc1ccc(S(=O)Cc2ccc(C(=O)N3CCN(C4CCCCC4)CC3)o2)cc1` (centres undefined), -1.71%.

Turning to `O=C(c1cccc(S(=O)(=O)N2CCCCCC2)c1)N1CCN(Cc2ccccc2)CC1`, the inhibition is -6.1%. On to `CC(Oc1ccc2c(-c3ccccc3)cc(=O)oc2c1)C(=O)NC(Cc1c[nH]c2ccccc12)C(=O)O` (centres undefined), for which the inhibition was 1.66%. Take `CC(CN1CCOCC1)OC(=O)c1ccc(Cl)cc1Cl` (centres undefined): the inhibition was -2.34%. To `Cc1cccc(NC(=O)c2cccc(S(=O)(=O)N3CCCC3)c2)n1` belongs -2.35%; to `O=C(O)c1ccc(/C=C2\SC(=S)N(NC(=O)c3ccc(Br)cc3)C2=O)cc1`, 15.4%; to `O=C(CSc1cccc[n+]1[O-])c1ccc(Cl)cc1`, 51.8% (active). As for `CCc1ccc(OC(C)C(=O)Nc2ccc(S(=O)(=O)Nc3cc(C)on3)cc2)cc1` (centres undefined), the inhibition was -5.02%.

Regarding `O=C(/C=C/c1c(F)cccc1Cl)Nc1nn[nH]n1`, the inhibition is 133% (active). Under `Nc1ncnc2c1ncn2[C@@H]1O[C@H](CNCc2cccn2-c2nccs2)[C@@H](O)[C@H]1O` stands -2.1%; under `CCOC(=O)c1c(-c2cccc(C)c2)csc1NC(=O)c1c(-c2ccccc2)noc1C`, -0.763%. Take `CCOc1ccc(NC(=O)C2CC(=O)N=C(N)S2)cc1` (centres undefined): the inhibition was -0.069%. Consider `O=C(Nc1ccc2ccccc2c1[N+](=O)[O-])c1ccccc1`, for which the inhibition is 0.89%. Consider `COc1ccc(C(=O)OCc2cc(=O)n3ccsc3n2)cc1F`, for which the inhibition was -3.31%.

As for `CC(=O)Oc1ccc(OC(C)=O)c2c1C1C=CC2CC1`, the inhibition was 3.2%.

As for `Cc1nn(-c2ncccn2)c2c1C(=O)CC(C)(C)C2Br` (centres undefined), the inhibition was 0.781%.

For the molecule `O=C(NCc1ccc2c(c1)OCO2)c1cc(F)c(F)cc1Cl`, the inhibition was -5.1%.
